Laboratory results: PubChem BioAssay (NCATS)
Results filed as inconclusive are left out. Calls of active or inactive are those of the source. The call rests on the fitted dose curve; in most records, active means well fitted curve in the direction sought with a large enough effect; inconclusive means small, poorly fitted or top-dose-only effect, or another doubt; inactive means no such curve, though single readings can be large; an effect the other way counts as inactive or inconclusive.

Legend:
[1] = Quantitative High-Throughput drug screen in 47 multiple myeloma cell lines against the NCATS MIPE library collection: KMM1_JCRB cell viability assay (AID 1918960); further: nearly all actives have a fitted effect of over 30% in size
Procedure, shortened: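 Here, 48 h treatment with MIPE 4.0 agents at 37 °C preceded an ATP luminescence read. Plating density was 500 cells per well.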

[2] = Quantitative High-Throughput drug screen in 47 multiple myeloma cell lines against the NCATS MIPE library collection: JIM3_ECACC cell viability assay (AID 1918963; further: nearly all actives have a fitted effect of over 35% in size)
Procedure, shortened: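 Viability readout: CellTiter-Glo luminescence following 5 min room-temperature incubation with reagent. Prior exposure: 48 h, 37C, humidified 5% CO2, 500 cells per well.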

[3] = Quantitative High-Throughput drug screen in 47 multiple myeloma cell lines against the NCATS MIPE library collection: JJN3_DSMZ cell viability assay (AID 1918966; further: nearly all actives have a fitted effect of over 50% in size)
Procedure, shortened: (§1)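 Relative luminescence from CellTiter-Glo served as the viability signal, referenced to DMSO-treated (100%) and cell-free medium (0%) controls. Treatment lasted 48 hours at 37C with 500 cells per well.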

[4] = Quantitative High-Throughput drug screen in 47 multiple myeloma cell lines against the NCATS MIPE library collection: KMS27_JCRB cell viability assay (AID 1918970); conditions: KMS27 myeloma cells, CellTiter-Glo ATP viability, 48 h; viability (% of DMSO): at 45.8 µM (top of the series); further: nearly all actives have a fitted effect of over 30% in size
Procedure, shortened: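 KMS27_JCRB myeloma cells, 500 per well, exposed 48 h at 37 C, 5% CO2 to MIPE 4.0 compounds. Viability from ATP by CellTiter-Glo luminescence, normalized to DMSO (100%) and medium-only (0%) wells.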

[5] = Quantitative High-Throughput drug screen in 47 multiple myeloma cell lines against the NCATS MIPE library collection: KMS12PE_JCRB cell viability assay (AID 1918972); further: nearly all actives have a fitted effect of over 30% in size
Procedure, shortened: (§2)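 Approved and investigational drugs from MIPE 4.0 were added by pin tool to 500 cells per well. After 48 hours at 37C, ATP-based CellTiter-Glo luminescence indicated remaining viability.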

[6] = Quantitative High-Throughput drug screen in 47 multiple myeloma cell lines against the NCATS MIPE library collection: KMS26_JCRB cell viability assay (AID 1918975); further: nearly all actives have a fitted effect of over 45% in size
Procedure, shortened: (§3)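 Steps: seed 500 cells per well; pin-transfer MIPE 4.0 library; incubate 48 h at 37C, 5% CO2, humidified; add CellTiter-Glo, 5 min room temperature; read luminescence.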

[7] = Quantitative High-Throughput drug screen in 47 multiple myeloma cell lines against the NCATS MIPE library collection: MMM1_PLB cell viability assay (AID 1918976); further: nearly all actives have a fitted effect of over 35% in size
Procedure, shortened: (§4)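 MIPE 4.0 approved/investigational drugs; 500 cells/well; 48 h 37 °C humidified 5% CO2; CTG luminescence readout; DMSO = 100%, media = 0% viability.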

[8] = Quantitative High-Throughput drug screen in 47 multiple myeloma cell lines against the NCATS MIPE library collection: MOLP8_DSMZ cell viability assay (AID 1918977); further: nearly all actives have a fitted effect of over 45% in size
Procedure, shortened: as §4

[9] = Quantitative High-Throughput drug screen in 47 multiple myeloma cell lines against the NCATS MIPE library collection: NCIH929_DSMZ cell viability assay (AID 1918978); further: nearly all actives have a fitted effect of over 35% in size
Procedure, shortened: as §4

[10] = Quantitative High-Throughput drug screen in 47 multiple myeloma cell lines against the NCATS MIPE library collection: OCIMY1_PLB cell viability assay (AID 1918979); further: nearly all actives have a fitted effect of over 35% in size
Procedure, shortened: as §4

[11] = Quantitative High-Throughput drug screen in 47 multiple myeloma cell lines against the NCATS MIPE library collection: MM1S_ATCC cell viability assay (AID 1918980); further: nearly all actives have a fitted effect of over 45% in size
Procedure, shortened: as §4

[12] = Quantitative High-Throughput drug screen in 47 multiple myeloma cell lines against the NCATS MIPE library collection: H1112_PLB cell viability assay (AID 1918967; further: nearly all actives have a fitted effect of over 30% in size)
Procedure, shortened: as §1

[13] = Quantitative High-Throughput drug screen in 47 multiple myeloma cell lines against the NCATS MIPE library collection: Karpas25_ECACC cell viability assay (AID 1918968; further: nearly all actives have a fitted effect of over 35% in size)
Procedure, shortened: as §1

[14] = Quantitative High-Throughput drug screen in 47 multiple myeloma cell lines against the NCATS MIPE library collection: JIM1_ECACC cell viability assay (AID 1918964)
Procedure, shortened: as §1

[15] = Quantitative High-Throughput drug screen in 47 multiple myeloma cell lines against the NCATS MIPE library collection: INA6_PLB cell viability assay (AID 1918965; further: nearly all actives have a fitted effect of over 55% in size)
Procedure, shortened: as §2

[16] = Quantitative High-Throughput drug screen in 47 multiple myeloma cell lines against the NCATS MIPE library collection: KMS12BM_JCRB cell viability assay (AID 1918971); further: nearly all actives have a fitted effect of over 35% in size
Procedure, shortened: as §3

[17] = Quantitative High-Throughput drug screen in 47 multiple myeloma cell lines against the NCATS MIPE library collection: KMS20_JCRB cell viability assay (AID 1918973); further: nearly all actives have a fitted effect of over 45% in size
Procedure, shortened: as §1

[18] = Quantitative High-Throughput drug screen in 47 multiple myeloma cell lines against the NCATS MIPE library collection: KMS21BM_JCRB cell viability assay (AID 1918974); conditions: ATP luminescence, 48 h; viability: at 45.8 µM (top of the series)
Procedure, shortened: as §1

Measured: Potency
Potency means the concentration at half of the fitted maximal effect.

CC1(C)CC(=O)c2c(C(F)(F)F)nn(-c3ccc(C(N)=O)c(NC4CCC(O)CC4)c3)c2C1 (stereo not given)
inactive: [1] | [4] | [5]
active: [2] 0.105 µM | [3] 0.0662 µM | [6] 0.0469 µM | [7] 0.372 µM | [8] 0.0418 µM | [9] 0.105 µM | [10] 0.235 µM | [11] 0.148 µM

Cc1ccc(C2=Nc3ccc(Cl)cc3OC2)cc1
active: [1] 3.32 µM | [3] 5.26 µM | [13] 3.72 µM | [7] 18.7 µM
inactive: [2] | [12] | [6] | [9] | [10]

CC(C)c1onc(-c2c(Cl)cccc2Cl)c1COc1ccc(C=Cc2cccc(C(=O)O)c2)c(Cl)c1
active: [7] 20.9 µM | [11] 18.7 µM
inactive: [1] | [14] | [15] | [12] | [4] | [5] | [8] | [9]

Fc1ccc(C(c2ccc(F)cc2)N2CCN(CC=Cc3ccccc3)CC2)cc1
inactive: [1] | [14] | [12] | [13] | [16] | [5] | [10]
active: [9] 18.7 µM

CCCCCCOC(=O)N=C(N)c1ccc(NCc2nc3cc(C(=O)N(CCC(=O)OCC)c4ccccn4)ccc3n2C)cc1
active: [1] 16.6 µM | [14] 8.33 µM | [15] 16.6 µM | [3] 18.7 µM | [4] 11.8 µM | [16] 16.6 µM | [7] 14.8 µM | [8] 20.9 µM

CC(C)CN(C[C@H](O)[C@H](Cc1ccccc1)NC(=O)O[C@H]1CCOC1)S(=O)(=O)c1ccc(N)cc1
active: [3] 1.87 µM | [12] 18.7 µM | [17] 16.6 µM | [6] 8.33 µM | [11] 16.6 µM
inactive: [1] | [4] | [5] | [8] | [10]

CCCCC[C@H](O)C=C[C@H]1[C@H](O)CC(=O)[C@H]1CCCCCCC(=O)O
inactive: [1] | [14] | [12] | [4] | [5] | [6] | [9] | [10]
active: [3] 7.43 µM | [7] 8.33 µM | [11] 3.32 µM

N#Cc1ccc(Oc2ccc3c(c2)COB3O)cc1
active: [1] 16.6 µM | [15] 20.9 µM | [4] 23.5 µM | [18] 3.32 µM
inactive: [10]

c1ccc(-c2oc3ncnc(NC[C@@H]4CCCO4)c3c2-c2ccccc2)cc1
inactive: [12] | [9]
active: [1] 3.32 µM | [15] 16.6 µM | [3] 16.6 µM | [4] 4.69 µM | [16] 23.5 µM | [5] 4.69 µM | [7] 20.9 µM | [11] 18.7 µM

Oc1ccc(C=Cc2cc(O)cc(O)c2)cc1
active: [15] 16.6 µM | [13] 18.7 µM | [16] 33.2 µM | [7] 16.6 µM | [11] 18.7 µM
inactive: [1] | [14] | [4] | [5] | [9] | [10]

Cc1cc(NC(=O)Nc2ccc(N(C)C)cc2)c2cc(F)cc(F)c2n1
inactive: [1] | [2] | [4] | [9]
active: [13] 3.72 µM | [5] 1.66 µM | [7] 20.9 µM | [8] 23.5 µM | [11] 16.6 µM

CCN1CCN(c2ccc(Nc3cc(N(C)C(=O)Nc4c(Cl)c(OC)cc(OC)c4Cl)ncn3)cc2)CC1
active: [13] 18.7 µM | [16] 16.6 µM | [17] 2.09 µM
inactive: [1] | [2] | [12] | [4] | [9]

Cc1ccc2c(=O)c3cccc(CC(=O)O)c3oc2c1C
inactive: [1] | [5] | [7] | [10]
active: [15] 23.5 µM | [12] 26.4 µM | [6] 20.9 µM | [11] 14.8 µM

COc1ccnc(CS(=O)c2nc3ccc(OC(F)F)cc3[nH]2)c1OC (stereo not given)
inactive: [1] | [2] | [16] | [17] | [10]
active: [9] 18.7 µM

OC1CCC(Nc2ncc3nc(Nc4c(F)cc(F)cc4F)n([C@@H]4CCOC4)c3n2)CC1 (stereo not given in full)
active: [1] 11.8 µM | [14] 16.6 µM | [15] 14.8 µM | [16] 23.5 µM | [5] 18.7 µM | [18] 4.69 µM | [8] 11.8 µM | [11] 11.8 µM
inactive: [6]

O=C1CN2Cc3c(ccc(Cl)c3Cl)N=C2N1
inactive: [1] | [14] | [5] | [10]
active: [12] 29.6 µM | [4] 0.296 µM | [16] 23.5 µM | [7] 23.5 µM | [11] 18.7 µM

NC(N)=Nc1nc(CSCCC(N)=NS(N)(=O)=O)cs1
inactive: [1] | [16] | [5]
active: [15] 11.8 µM | [12] 16.6 µM | [13] 11.8 µM | [9] 8.33 µM | [11] 9.35 µM
